Counter-ions that a name gives are not always drawn. ± gives the standard error. The whole screen tested about 1,300 compounds, of which about 75 (6%) showed an effect of 50% or more. The sample holds strong results, similar compounds and a random draw of the others, so the mix is not that of the screen.
System: Trichoderma virens ATCC 9645
Test: growth yield (OD600) relative to untreated control; higher = less growth inhibition
Conditions: compound concentration: 100 uM
Procedure, shortened: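 Trichoderma virens ATCC 9645 spores at 15,000 spores ml^−1 in potato dextrose broth were exposed in 96-well plates to library compounds at 100 μM final, with or without a biocide at 200 ng ml^−1. After growth at 30 °C, OD600 was read at 40 h and 72 h. Values are growth relative to the control without either agent, averaged over duplicate screens.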

Compound	growth yield (40 h)	growth yield (72 h)
N=C(N)NC(=N)NCCc1ccccc1 [Phenformin hydrochloride]	96.9 ± 1.9%	91.5 ± 2.7%
C#Cc1cccc(Nc2ncnc3cc(OCCOC)c(OCCOC)cc23)c1 [Erlotinib]	108%	105%
COc1cc2nc(N3CCN(C(=O)c4ccco4)CC3)nc(N)c2cc1OC [Prazosin hydrochloride]	105 ± 5.7%	101 ± 1.4%
Clc1ccc(C(Cn2ccnc2)OCc2c(Cl)cccc2Cl)c(Cl)c1 (configuration not stated) [Isoconazole]	2.06 ± 1.4%	1.68 ± 1.1%
CC(=O)Nc1c(I)c(C(=O)N[C@H]2C(O)O[C@H](CO)[C@@H](O)[C@@H]2O)c(I)c(N(C)C(C)=O)c1I (stereo partly drawn) [Metrizamide]	102 ± 13%	105 ± 12%
CO[C@H]1C[C@H](O[C@H]2[C@H](C)[C@@H](O[C@@H]3O[C@H](C)C[C@H](N(C)C)[C@H]3OC(C)=O)[C@@H](C)C[C@@]3(CO3)C(=O)[C@H](C)[C@@H](OC(C)=O)[C@@H](C)[C@@H](C)OC(=O)[C@@H]2C)O[C@@H](C)[C@@H]1OC(C)=O [Troleandomycin]	100.5 ± 0.79%	98.4 ± 1.3%
Nc1nc(=O)c2c([nH]1)NC[C@@H](CNc1ccc(C(=O)N[C@@H](CCC(=O)O)C(=O)O)cc1)N2C=O [Folinic acid calcium salt]	99.8 ± 2.5%	92 ± 4.1%
CCC1NC(=O)c2cc(S(N)(=O)=O)c(Cl)cc2N1 (configuration not stated) [Quinethazone]	114 ± 1.4%	107 ± 1.1%
c1ccc2[nH]c(-c3cscn3)nc2c1 [Tiabendazole]	1.43 ± 1.4%	1.26 ± 1.3%
OCCN1CCN(CCCN2c3ccccc3Sc3ccc(C(F)(F)F)cc32)CC1 [Fluphenazine dihydrochloride]	44 ± 6.2%	90.3 ± 8.9%
C/C(=C(\CCOP(=O)(O)O)SC(=O)c1ccccc1)N(C=O)Cc1cnc(C)nc1N [Benfotiamine]	99.75 ± 0.64%	96.38 ± 0.1%
CCCC(=O)Nc1ncnc2c1ncn2[C@@H]1O[C@@H]2COP(=O)(O)O[C@H]2[C@H]1OC(=O)CCC [Bucladesine sodium salt]	97.69 ± 0.79%	97.75 ± 0.42%
CN1CCC(=C2c3ccccc3CCc3cccnc32)CC1 [Azatadine maleate]	107 ± 7.9%	104 ± 4.2%
Nc1nc(NC2CC2)c2ncn([C@H]3C=C[C@@H](CO)C3)c2n1 [Abacavir Sulfate]	97.2 ± 2.5%	98.48 ± 0.1%
N=C(N)N/N=C/c1c(Cl)cccc1Cl [Guanabenz acetate]	91.5 ± 1.9%	90.7 ± 3.2%
Cc1ncc([N+](=O)[O-])n1CC(O)CCl (configuration not stated) [Ornidazole]	99.8 ± 2.9%	103 ± 2.3%
Clc1ccc2c(c1)CCc1cccnc1C2=C1CCNCC1 [Desloratadine]	106 ± 6.8%	105 ± 4.8%
Nc1ccccc1S(N)(=O)=O [2-Aminobenzenesulfonamide]	93.7 ± 1.6%	94.39 ± 0.63%
CN(C)CCCN1c2ccccc2Sc2ccccc21 [Promazine hydrochloride]	91.33 ± 0.16%	95.6%
CCc1oc2ccccc2c1C(=O)c1cc(Br)c(O)c(Br)c1 [Benzbromarone]	40.7 ± 5.7%	77.8 ± 4.8%
Nc1nc2c(ncn2COCCO)c(=O)[nH]1 [Acyclovir]	103.7 ± 0.48%	101 ± 1.7%
CCCCc1ccc2[nH]c(NC(=O)OC)nc2c1 [Parbendazole]	53.4 ± 1.9%	95.9 ± 10%
COc1ccc(-c2ccc3cc(C(=O)O)ccc3c2)cc1C12CC3CC(CC(C3)C1)C2 [Adapalene]	107 ± 1.9%	106.6 ± 0.84%
COc1cc([S+](C)[O-])ccc1-c1nc2cccnc2[nH]1 (configuration not stated) [Sulmazole]	99.4 ± 2.2%	98 ± 1.7%

Compound	growth yield (40 h)	growth yield (72 h)
COc1ccc(CN(CCN(C)C)c2ccccn2)cc1 [Pyrilamine maleate]	101 ± 1.1%	103 ± 1.5%
C[C@@H]1CCC[C@H](C)N1NC(=O)c1ccc(Cl)c(S(N)(=O)=O)c1 [Clopamide]	99.6 ± 1.8%	103 ± 3%
CN(C/C=C/C#CC(C)(C)C)Cc1cccc2ccccc12 [Terbinafine]	2.7 ± 0.16%	2.52%
O=C(O)/C=C/c1ccc(Cn2ccnc2)cc1 [Ozagrel hydrochloride]	110 ± 9.5%	106 ± 5.1%
Clc1ccccc1C(c1ccccc1)(c1ccccc1)n1ccnc1 [Clotrimazole]	2.38 ± 1.8%	1.89 ± 1.1%
CC(C)(C)CC(C)(C)c1ccc(OCCOCC[N+](C)(C)Cc2ccccc2)cc1 [Benzethonium chloride]	1.75 ± 0.16%	1.78 ± 0.1%
Cc1ccc2c(c1)c1c3n2CCNC3CCC1 (configuration not stated) [Pirlindole mesylate]	101 ± 1.1%	104 ± 2.5%
CN[C@@H]1[C@H](O[C@H]2[C@H](O[C@H]3[C@H](O)[C@@H](O)[C@H](N=C(N)N)[C@@H](O)[C@@H]3N=C(N)N)O[C@@H](C)[C@]2(O)C=O)O[C@@H](CO)[C@H](O)[C@H]1O [Streptomycin sulfate]	103 ± 1.3%	104.35 ± 0.1%
OCCN1C[C@H](O)[C@@H](O)[C@H](O)[C@H]1CO [Miglitol]	101 ± 3%	103 ± 3.1%
CC(C)NC(=N)NC(=N)Nc1ccc(Cl)cc1 [Proguanil hydrochloride]	110 ± 13%	109 ± 9%
C#C[C@]1(O)CC[C@H]2[C@@H]3[C@H](C)CC4=C(CCC(=O)C4)[C@H]3CC[C@@]21C [Tibolone]	88.31 ± 0.64%	90.72 ± 0.1%
Clc1ccc(COC(Cn2ccnc2)c2ccc(Cl)cc2Cl)cc1 (configuration not stated) [Econazole nitrate]	2.22 ± 0.64%	1.78 ± 0.52%
Oc1c(Cl)cc(Cl)c(Cl)c1Cc1c(O)c(Cl)cc(Cl)c1Cl [Hexachlorophene]	25.3 ± 2.1%	98.9 ± 5.8%
Nc1ncnc2c1ncn2C1OC(COP(=O)(O)O)C(O)C1O (configuration not stated) [Adenosine 5'-monophosphate monohydrate]	106 ± 1.3%	107 ± 3.6%
O=C1C(CC[S+]([O-])c2ccccc2)C(=O)N(c2ccccc2)N1c1ccccc1 (configuration not stated) [Sulfinpyrazone]	102 ± 1.1%	106 ± 2.1%
CC(C)(C(=O)c1cccnc1)c1cccnc1 [Metyrapone]	91 ± 3%	88.4 ± 2.6%
COc1cc(C)nc(-n2nc(C)cc2OC)n1 [Epirizole]	111 ± 3.8%	109 ± 3.8%
NC(=O)c1cc[n+](CC2=C(C(=O)[O-])N3C(=O)[C@@H](NC(=O)[C@@H](c4ccccc4)S(=O)(=O)O)[C@H]3SC2)cc1 [Cefsulodin sodium salt]	95 ± 4.8%	99.3 ± 3.2%
Clc1ccc(CSC(Cn2ccnc2)c2ccc(Cl)cc2Cl)cc1 (configuration not stated) [Sulconazole nitrate]	2.22 ± 0.64%	1.78 ± 0.52%
OCCN1CCN(CC/C=C2/c3ccccc3Sc3ccc(Cl)cc32)CC1 [Zuclopenthixol dihydrochloride]	15.1 ± 1.8%	60.4 ± 5.7%
CCOC(=O)[C@H](CCc1ccccc1)N[C@H]1CCc2ccccc2N(CC(=O)O)C1=O [Benazepril hydrochloride]	104 ± 3.5%	105 ± 2.1%
CN1CCN(CCCN2c3ccccc3Sc3ccc(C(F)(F)F)cc32)CC1 [Trifluoperazine dihydrochloride]	20 ± 0.95%	63.35 ± 0.42%
CN(C)CCCO[C@@H]1[C@H]2OC(C)(C)O[C@H]2O[C@@H]1[C@H](O)CO [Amiprilose hydrochloride]	100.5 ± 0.79%	101.6 ± 0.73%
CCN(Cc1ccncc1)C(=O)C(CO)c1ccccc1 (stereo not drawn) [Tropicamide]	99.6 ± 1.8%	102 ± 1.1%

Compound	growth yield (40 h)	growth yield (72 h)
COc1cc2ncnc(Nc3ccc(F)c(Cl)c3)c2cc1OCCCN1CCOCC1 [Gefitinib]	7.47 ± 0.16%	6.29%
O=C1NCCN1CCN1CCC(c2cn(-c3ccc(F)cc3)c3ccc(Cl)cc23)CC1 [Sertindole]	34.5 ± 20%	111 ± 2.4%
CC(C)NC[C@H](O)COc1ccc(CC(N)=O)cc1 [(S)-(-)-Atenolol]	100 ± 1.6%	101 ± 1.5%
O=C(CCCCC(=O)Nc1c(I)cc(I)c(C(=O)O)c1I)Nc1c(I)cc(I)c(C(=O)O)c1I [Iodipamide]	103 ± 1.1%	101.6 ± 0.32%
CN(C)CCCSC(=N)N [Dimaprit dihydrochloride]	102 ± 3.3%	99.5 ± 3.2%
CCCCN(CCCC)CCCOC(=O)c1ccc(N)cc1 [Butacaine]	95.5 ± 4.9%	98.5 ± 4.1%
CCOC(=O)C1=C(C)NC(C)=C(C(=O)OC)C1c1cccc([N+](=O)[O-])c1 (configuration not stated) [Nitrendipine]	85.6 ± 1.1%	89.9 ± 3.7%
CCCCCOC(=O)Nc1nc(=O)n([C@@H]2O[C@H](C)[C@@H](O)[C@H]2O)cc1F [Capecitabine]	105.2 ± 0.64%	103.2 ± 0.84%
Nc1nc(=O)c2nc(CNc3ccc(C(=O)N[C@@H](CCC(=O)O)C(=O)O)cc3)cnc2[nH]1 [Folic acid]	102 ± 1.4%	104.7 ± 0.42%
O=C(O)CCNC(=O)c1ccc(/N=N/c2ccc(O)c(C(=O)O)c2)cc1 [Balsalazide Sodium]	107 ± 1.4%	101.9 ± 0.84%
CCCCNc1ccc(C(=O)OCCN(C)C)cc1	99.752 ± 2.2e-14%	102 ± 3.4%
COc1ccc(OC)c(C(O)CNC(=O)CN)c1 (stereo not drawn) [Midodrine hydrochloride]	101.8 ± 0.16%	105 ± 0.73%
CCOC(=O)/C=C(C)/C=C/C=C(C)/C=C/c1c(C)cc(OC)c(C)c1C [Etretinate]	110 ± 6.3%	107 ± 5.5%
CCN(CC)CCOC(=O)C(c1ccccc1)c1ccccc1 [Adiphenine hydrochloride]	98.8 ± 7.6%	96.9 ± 5.5%
C=CC[N@@+]12CC[C@@]34c5ccccc5N5/C=C6/[C@H]7C[C@H]8[C@@]9(CC[N@@+]8(CC=C)C/C7=C/CO)c7ccccc7N(/C=C(/[C@@H](C[C@@H]31)/C(=C\CO)C2)[C@H]54)[C@@H]69 [Alcuronium chloride]	66.1 ± 7.6%	65.8 ± 5.3%
CC1(C)O[C@@H]2C[C@H]3[C@@H]4CCC5=CC(=O)C=C[C@]5(C)[C@H]4[C@@H](O)C[C@]3(C)[C@]2(C(=O)CO)O1 [Desonide]	109 ± 11%	98.7 ± 6.6%
CC(=O)N[C@@H](CC(C)C)C(=O)O [N-Acetyl-L-leucine]	103 ± 3%	103 ± 2.7%
C#C[C@]1(OC(C)=O)CC[C@H]2[C@@H]3CCC4=CC(=NO)CC[C@@H]4[C@H]3CC[C@@]21CC (mixture of isomers) [Norgestimate]	117 ± 3.3%	112 ± 3.9%
Cc1cc(C(C)(C)CC(C)(C)C)ccc1OCCOCC[N+](C)(C)Cc1ccccc1 [Methyl benzethonium chloride]	1.43 ± 0.79%	0.944 ± 0.52%
N=C(N)NCCN1CCCCCCC1 [Guanethidine sulfate]	99.6 ± 1.1%	100.79 ± 0.1%
O=c1oc2ccccc2c(O)c1Cc1c(O)c2ccccc2oc1=O [Dicumarol]	94 ± 0.95%	92.4 ± 0.94%
O=c1[nH]c(=O)n([C@H]2C[C@H](O)[C@@H](CO)O2)cc1F [Floxuridine]	11.1 ± 3.8%	46.3 ± 9.3%
Cc1cc(CC(=O)O)n(C)c1C(=O)c1ccc(Cl)cc1 [Zomepirac sodium salt]	93.7 ± 5.7%	88 ± 3.9%

From the supplement of paper PMC8007513
